Experimental data taken from PubChem BioAssay.
Inconclusive results are not listed. Activity calls are given as the source filed them.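 Rule for the calls, unless noted: active = GFP signal, as percent of the solvent control, above the screen mean plus 3 SD, about 149; inconclusive = no reading because the compound's own fluorescence upset strain identification; inactive = the rest.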

Experiments:
[1] = rapamycin-like changes in RPL19A-GFP expression – cell-based, S. cerevisiae, multiplex flow cytometry, primary screen (AID 1862; in the data active = percent of DMSO control GFP below about 86%;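 note: lower values mimic rapamycin by blocking the RPL19A rise seen in DMSO cells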); settings: S. cerevisiae RPL19A-GFP strain, flow cytometry fluorescence, 3 h; at 10 µM; stronger effect = lower value
[2] = TOR pathway GLN3 branch reporter MEP2-GFP changes – S. cerevisiae, multiplex flow cytometry, primary screen (AID 1867;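 active = GFP response, as percent of the DMSO control, above the screen-wide mean plus 3 SD, about 139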;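 note: median GFP channel fluorescence of barcode-gated MEP2-GFP cells measured by flow cytometry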); settings: S. cerevisiae MEP2-GFP strain, 3 h, at 10 µM, stronger effect = higher value, 100% means same as DMSO wells
[3] = TOR pathway RTG branch CIT2 reporter changes – S. cerevisiae, GFP fusion, multiplex flow cytometry, primary screen (AID 1870;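 active = percent response above a set limit, the screen-wide mean plus 3 SD, cut at about 130% in these data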;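 note: barcoded CIT2-GFP strain pooled with four other GFP strains with rapamycin as positive control; median GFP fluorescence per well over plate mean of DMSO wells so 100% = DMSO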); settings: S. cerevisiae CIT2-GFP expression, 3 h, at 10 µM, stronger effect = higher value
[4] = TOR pathway LAP4-GFP level changes – S. cerevisiae, multiplex flow cytometry, primary screen (AID 1873); settings: S. cerevisiae LAP4-GFP expression, 3 h, at 10 µM, stronger effect = higher value
[5] = yeast AGP1-GFP level changes, GLN3 branch – cell-based, multiplex flow cytometry, S. cerevisiae, primary screen (AID 1887;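 active = GFP signal above the screen-wide mean plus 3 SD, that is over about 124.5% of the solvent control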;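 note: AGP1-GFP fusion strain of S. cerevisiae within a five-strain barcoded multiplex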); settings: 3 h, at 10 µM, stronger effect = higher value
[6] = reduced mouse 2C T cell binding to pMHC/ICAM-1 vesicles – MLPCN validation set, flow cytometry, LFA-1/ICAM-1 modulator project, pilot screen (AID 2523;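 active = response below a set limit, under 55% cells CD8-positive and vesicle-bound, and CD8 cells' 90th-percentile brightness under 279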;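 for vesicle binding response: mean PE anti-B7-1 fluorescence of CD8+ cells relative to row control; 100% = QL9-loaded vesicles with DMSO vehicle in the same plate row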); settings: 2C mouse CD8+ T cells, at 7 µM, stronger effect = lower value; double positive events: measured here: CD8+/vesicle+ event percentage
[7] = target: Integrin beta-1 (Homo sapiens) + Integrin alpha-4 (Homo sapiens) (UniProt P13612+P05556); assay: alpha4beta1 integrin LIBS antibody binding reduction – U937 cells, HUTS-21 mAb, flow cytometry, validation set, VLA-4 allosteric modulator project, pilot screen (AID 2674;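 active = inhibition above 50%, about 3 SD of the validation set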;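 note: antibody binding induced by the VLA-4 ligand LDV present at three times its Kd; 0% = LDV ligand with antibody and no compound and 100% = antibody without LDV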); settings: HUTS-21 LIBS mAb binding, at 6.7 µM, stronger effect = higher value, binding induced by LDV ligand
[8] = calorie-restriction mimetic ROS inhibitors, yeast – validation compound set, pilot screen (AID 2706;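 active = superoxide response below 65% of plate, a cut near 3 SD across the whole screen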;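 note: yeast exposed to compound for one week at 30 degrees C before staining; 100% = mean of all compound wells on the same plate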); settings: S. cerevisiae aging, superoxide DHE fluorescence; at 10 µM; stronger effect = lower value
[9] = target: Beta-adrenergic receptor kinase 1 (Homo sapiens) (UniProt P25098); assay: GRK2 binders displacing RNA aptamer, biochemical, validation, human GRK2, bead flow cytometry (AID 488806;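 active = aptamer binding inhibition above 30%, about 3 SD of noise from non-fluorescent compounds; inactive = inhibition at or below 30%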); settings: bead-bound GRK2, FAM-aptamer displacement, at 10 µM, stronger effect = higher value
[10] = target: Beta-2 adrenergic receptor (Homo sapiens) (UniProt P07550); assay: agonist-induced loss of surface beta2AR – cell-based, FAP fluorogen, flow cytometry, validation set, pilot screen (AID 504459;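 active = percent response above 42, roughly 3 SD of non-fluorescent test compounds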;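 note: agonist-driven loss of surface beta2AR via internalization measured by FAP dye flow cytometry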); settings: Am2.2-beta2AR cells, at 10 µM, stronger effect = higher value
[11] = target: AP-2 complex subunit beta (Homo sapiens) (UniProt P63010); assay: beta-arrestin/AP2 interaction blockers – biochemical, validation set, GST-AP2 beads, flow cytometry, pilot screen (AID 504541;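 active = inhibition above 54%, about 3 SD of non-fluorescent compounds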;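 note: AP2 carries R879A mutation and is captured from E. coli lysate; bead-bound FITC arrestin peptide fluorescence measuring arrestin peptide binding to AP2; 0% = DMSO wells and 100% = excess unlabeled arrestin peptide control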); settings: FITC arrestin peptide, at 10 µM, stronger effect = higher value, AP2 beta2 appendage fragment, R879A mutant
[12] = cytosolic pH regulators acting via V-ATPase – S. cerevisiae, pHLuorin, HTS validation (AID 504600; in the data active = response above about 15%;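 note: plate controls were DMSO for no effect and reference compound for full effect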); settings: V-ATPase proton transport, at 10 µM, stronger effect = higher value
[13] = test system: anti-desmoglein-3 scFv antibody binding to human DSG3; assay: blockers of pathogenic pemphigus antibody–desmoglein-3 binding – biochemical, validation compound set, bead-based, flow cytometry, pilot screen (AID 588368;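 active = binding below the plate cutoff, the plate median minus 3 SD, with a reading above zero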;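 note: signal is the median channel fluorescence of bead-bound GFP antibody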); settings: Protein G beads, DSG3-Fc, scFv-GFP binding, at 10 µM, stronger effect = lower value
[14] = Nile Red efflux blockade in pump-expressing yeast – validation compound set, multiplex, phenotypic, pilot screen (AID 588506;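 active = efflux inhibition above 0.42, the validation set average plus 4 SD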;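 note: Nile Red retained in cells so higher fluorescence means more efflux inhibition; 0 = negative control wells and 1 = enniatin B 25 µM full block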); settings: S. cerevisiae pump-expressing triplex, Nile Red efflux flow cytometry; at 10 µM; stronger effect = higher value; the pumps come from Candida albicans
[15] = target: ATP-binding cassette sub-family B member 6 (Homo sapiens) (UniProt Q9NP58); assay: blockers of ABCB6-driven porphyrin uptake – K562-ABCB6 cells, flow cytometry, validation set, pilot screen (AID 588550;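 active = inhibition above the screen-wide mean plus 3 SD, about 51%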;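 note: 0% = DMSO wells and 100% = benzethonium chloride 70 µM positive control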); settings: K562-ABCB6 porphyrin accumulation, 1 h, at 10 µM, stronger effect = higher value
[16] = AML differentiation inducers, ER-HoxA9 marrow cells – cell-based, GFP/MAC1 double positive, flow cytometry, validation set, primary screen (AID 588685;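 active = differentiation response of at least 50%, scaled between solvent and reference control, from cells with both markers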;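 note: compound exposure lasts four days before antibody staining and flow analysis; 0% = DMSO wells and 100% = 5 µM fulvestrant positive control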); settings: stronger effect = higher value, normalized: vehicle 0, fulvestrant 100

Chain of AP-2 complex subunit beta (Homo sapiens) (P63010 whole entry, looked up, the tested form may be a part, one chain of several): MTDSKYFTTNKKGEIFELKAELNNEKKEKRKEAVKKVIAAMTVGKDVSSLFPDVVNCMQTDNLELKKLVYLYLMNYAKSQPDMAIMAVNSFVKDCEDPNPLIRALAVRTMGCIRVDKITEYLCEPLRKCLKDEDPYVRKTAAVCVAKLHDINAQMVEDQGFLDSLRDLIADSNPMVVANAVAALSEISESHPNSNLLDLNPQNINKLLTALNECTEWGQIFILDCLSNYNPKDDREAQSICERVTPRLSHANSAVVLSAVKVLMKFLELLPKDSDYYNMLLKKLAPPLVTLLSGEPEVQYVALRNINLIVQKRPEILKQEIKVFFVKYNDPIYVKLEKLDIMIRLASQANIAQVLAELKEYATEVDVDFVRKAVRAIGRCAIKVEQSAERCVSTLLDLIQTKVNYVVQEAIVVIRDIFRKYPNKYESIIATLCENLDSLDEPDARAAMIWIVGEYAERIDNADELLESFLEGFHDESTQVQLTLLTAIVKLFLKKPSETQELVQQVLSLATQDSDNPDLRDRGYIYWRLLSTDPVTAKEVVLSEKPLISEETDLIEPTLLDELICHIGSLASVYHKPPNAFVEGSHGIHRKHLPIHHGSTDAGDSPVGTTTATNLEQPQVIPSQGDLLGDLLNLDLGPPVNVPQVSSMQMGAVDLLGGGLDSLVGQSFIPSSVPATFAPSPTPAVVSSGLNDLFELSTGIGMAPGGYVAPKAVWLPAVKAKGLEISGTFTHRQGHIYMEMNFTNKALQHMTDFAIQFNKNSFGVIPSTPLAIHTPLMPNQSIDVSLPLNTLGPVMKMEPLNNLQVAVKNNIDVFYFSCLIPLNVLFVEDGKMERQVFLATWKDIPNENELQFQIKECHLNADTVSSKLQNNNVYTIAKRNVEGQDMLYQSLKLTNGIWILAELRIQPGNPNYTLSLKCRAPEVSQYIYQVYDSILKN
Chain of Beta-2 adrenergic receptor (Homo sapiens) (P07550 whole entry, looked up): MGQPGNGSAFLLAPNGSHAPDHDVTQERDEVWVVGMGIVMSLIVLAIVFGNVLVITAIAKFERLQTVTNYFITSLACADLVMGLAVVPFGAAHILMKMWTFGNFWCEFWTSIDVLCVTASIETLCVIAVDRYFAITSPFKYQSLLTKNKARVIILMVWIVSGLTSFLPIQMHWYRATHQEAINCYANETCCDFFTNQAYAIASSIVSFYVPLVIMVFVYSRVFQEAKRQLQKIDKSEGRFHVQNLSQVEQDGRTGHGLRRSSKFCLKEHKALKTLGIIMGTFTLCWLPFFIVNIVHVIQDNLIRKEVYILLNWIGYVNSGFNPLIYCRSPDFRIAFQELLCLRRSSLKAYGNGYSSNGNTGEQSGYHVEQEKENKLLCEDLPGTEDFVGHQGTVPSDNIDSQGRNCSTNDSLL
Chain of Beta-adrenergic receptor kinase 1 (Homo sapiens) (P25098 whole entry, looked up): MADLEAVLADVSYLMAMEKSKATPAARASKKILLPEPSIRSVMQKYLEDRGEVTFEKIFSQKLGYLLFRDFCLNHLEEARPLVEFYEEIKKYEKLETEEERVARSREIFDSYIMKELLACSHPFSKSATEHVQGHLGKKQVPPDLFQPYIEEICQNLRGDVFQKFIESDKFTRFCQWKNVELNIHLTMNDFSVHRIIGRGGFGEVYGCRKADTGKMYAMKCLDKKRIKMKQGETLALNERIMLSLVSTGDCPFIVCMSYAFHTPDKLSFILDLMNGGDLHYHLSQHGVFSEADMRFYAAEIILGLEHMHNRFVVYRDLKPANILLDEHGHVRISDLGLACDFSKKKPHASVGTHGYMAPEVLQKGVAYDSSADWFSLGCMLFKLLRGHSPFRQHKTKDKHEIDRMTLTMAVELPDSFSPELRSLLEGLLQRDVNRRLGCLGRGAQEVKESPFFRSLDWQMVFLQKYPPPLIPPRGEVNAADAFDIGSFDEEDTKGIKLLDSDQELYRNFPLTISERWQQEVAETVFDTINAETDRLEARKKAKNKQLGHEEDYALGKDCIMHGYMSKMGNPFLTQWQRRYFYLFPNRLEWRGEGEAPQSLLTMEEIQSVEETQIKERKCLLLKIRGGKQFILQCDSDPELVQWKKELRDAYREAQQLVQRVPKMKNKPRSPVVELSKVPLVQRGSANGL
Chain of Integrin beta-1 (Homo sapiens) + Integrin alpha-4 (Homo sapiens) (P05556 whole entry, looked up): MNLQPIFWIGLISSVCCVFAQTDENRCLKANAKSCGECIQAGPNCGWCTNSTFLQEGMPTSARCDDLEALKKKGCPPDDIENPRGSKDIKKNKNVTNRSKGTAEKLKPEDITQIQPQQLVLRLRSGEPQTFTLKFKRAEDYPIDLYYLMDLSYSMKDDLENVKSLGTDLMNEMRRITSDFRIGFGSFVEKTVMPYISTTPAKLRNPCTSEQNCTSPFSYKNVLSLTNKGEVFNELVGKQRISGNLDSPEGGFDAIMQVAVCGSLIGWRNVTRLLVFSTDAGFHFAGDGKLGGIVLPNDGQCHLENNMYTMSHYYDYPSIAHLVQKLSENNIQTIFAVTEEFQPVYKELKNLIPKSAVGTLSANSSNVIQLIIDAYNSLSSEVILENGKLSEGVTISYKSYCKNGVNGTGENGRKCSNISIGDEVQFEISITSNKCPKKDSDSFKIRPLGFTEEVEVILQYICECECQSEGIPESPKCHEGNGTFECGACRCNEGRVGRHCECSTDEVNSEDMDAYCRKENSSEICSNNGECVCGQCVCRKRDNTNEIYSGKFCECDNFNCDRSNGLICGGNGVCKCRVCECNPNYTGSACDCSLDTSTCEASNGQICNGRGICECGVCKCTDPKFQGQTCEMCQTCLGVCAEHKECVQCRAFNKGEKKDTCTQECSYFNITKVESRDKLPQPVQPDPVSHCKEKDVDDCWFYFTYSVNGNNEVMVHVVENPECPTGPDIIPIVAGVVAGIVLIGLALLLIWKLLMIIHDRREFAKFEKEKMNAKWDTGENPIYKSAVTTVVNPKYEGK
Chain of Integrin beta-1 (Homo sapiens) + Integrin alpha-4 (Homo sapiens) (P13612 whole entry, looked up): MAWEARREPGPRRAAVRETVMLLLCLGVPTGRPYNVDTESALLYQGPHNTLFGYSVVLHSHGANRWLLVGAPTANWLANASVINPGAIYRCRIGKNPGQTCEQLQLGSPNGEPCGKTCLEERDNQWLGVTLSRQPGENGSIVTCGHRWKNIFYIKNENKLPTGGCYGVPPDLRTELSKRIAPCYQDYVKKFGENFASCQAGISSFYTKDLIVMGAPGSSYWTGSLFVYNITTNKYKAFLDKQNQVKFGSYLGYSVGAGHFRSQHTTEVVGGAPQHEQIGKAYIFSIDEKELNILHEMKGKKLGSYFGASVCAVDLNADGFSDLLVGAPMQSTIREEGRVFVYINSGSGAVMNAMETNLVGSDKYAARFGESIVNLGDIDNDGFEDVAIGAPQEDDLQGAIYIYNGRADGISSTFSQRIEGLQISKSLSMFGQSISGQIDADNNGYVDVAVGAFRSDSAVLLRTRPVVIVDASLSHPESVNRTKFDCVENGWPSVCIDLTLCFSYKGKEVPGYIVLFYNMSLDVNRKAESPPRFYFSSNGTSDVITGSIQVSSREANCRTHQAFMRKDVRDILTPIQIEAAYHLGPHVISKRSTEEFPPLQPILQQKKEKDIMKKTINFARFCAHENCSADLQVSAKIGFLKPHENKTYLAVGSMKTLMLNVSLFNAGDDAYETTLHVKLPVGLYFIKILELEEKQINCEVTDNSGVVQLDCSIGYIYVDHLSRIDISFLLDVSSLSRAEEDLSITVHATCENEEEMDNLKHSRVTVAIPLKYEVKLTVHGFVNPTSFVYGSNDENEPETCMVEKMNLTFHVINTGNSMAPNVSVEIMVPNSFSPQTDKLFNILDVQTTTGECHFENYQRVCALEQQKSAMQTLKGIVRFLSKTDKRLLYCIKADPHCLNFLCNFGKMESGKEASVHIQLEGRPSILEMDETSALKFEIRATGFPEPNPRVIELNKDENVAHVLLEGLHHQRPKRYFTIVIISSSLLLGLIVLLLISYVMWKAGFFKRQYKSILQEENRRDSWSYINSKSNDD
Chain of ATP-binding cassette sub-family B member 6 (Homo sapiens) (Q9NP58 whole entry, looked up): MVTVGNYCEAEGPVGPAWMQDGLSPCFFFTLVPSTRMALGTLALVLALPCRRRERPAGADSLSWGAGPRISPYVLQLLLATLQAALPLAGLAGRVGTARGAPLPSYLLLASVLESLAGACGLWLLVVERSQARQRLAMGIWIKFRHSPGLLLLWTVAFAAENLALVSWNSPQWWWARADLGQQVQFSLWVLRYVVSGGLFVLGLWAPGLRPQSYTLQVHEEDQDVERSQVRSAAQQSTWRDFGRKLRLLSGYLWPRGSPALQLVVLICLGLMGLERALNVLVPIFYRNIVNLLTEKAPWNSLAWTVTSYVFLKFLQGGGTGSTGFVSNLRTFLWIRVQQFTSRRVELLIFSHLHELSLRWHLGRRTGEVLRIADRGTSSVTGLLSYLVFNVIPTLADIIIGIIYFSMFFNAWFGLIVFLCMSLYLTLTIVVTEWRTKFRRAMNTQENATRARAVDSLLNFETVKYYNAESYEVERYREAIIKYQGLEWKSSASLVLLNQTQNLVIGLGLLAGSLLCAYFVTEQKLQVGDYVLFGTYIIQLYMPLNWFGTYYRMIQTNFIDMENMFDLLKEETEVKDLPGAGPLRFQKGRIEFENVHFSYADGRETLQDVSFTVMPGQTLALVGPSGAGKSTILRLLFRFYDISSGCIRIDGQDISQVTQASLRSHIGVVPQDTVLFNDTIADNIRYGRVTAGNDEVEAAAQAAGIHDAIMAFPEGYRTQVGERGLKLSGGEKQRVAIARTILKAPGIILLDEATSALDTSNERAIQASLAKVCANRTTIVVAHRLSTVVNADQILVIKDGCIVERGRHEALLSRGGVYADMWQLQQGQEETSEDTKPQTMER

Row | SMILES | percent of DMSO control GFP [1] | GFP response vs DMSO [2] | percent response of DMSO control [3] | GFP response vs DMSO [4] | GFP response, % of DMSO [5] | double positive events [6] | vesicle binding response [6] | inhibition [7] | superoxide response (% of plate) [8] | aptamer binding inhibition [9] | response [10] | inhibition [11] | response [12] | binding (% of control) [13] | efflux inhibition (fraction of control) [14] | inhibition [15] | differentiation response [16]
1 | CCCCCCCCNC(C)C(O)c1ccc(SC(C)C)cc1 (stereo not given) | 93.5% (inactive) | 130% (inactive) | 102% (inactive) | 85.3% (inactive) | 92.2% (inactive) | 38.1% | 47.2% (active) | -12% (inactive) | 115% (inactive) | -13% (inactive) | 10.9% (inactive) | 15.9% (inactive) | -2.14% (inactive) | 109% (inactive) | -0.17 (inactive) | 11% (inactive) | 2.46% (inactive)
2 | CCOc1ccc(C(NC(C)=O)c2ccc(OC)c(OC)c2)cc1 (stereo not given) | 99.8% (inactive) | 104% (inactive) | 99.3% (inactive) | 101% (inactive) | 100% (inactive) | 58.9% | 28% (inactive) | -20.4% (inactive) | 107% (inactive) | 5% (inactive) | -0.66% (inactive) | -21.1% (inactive) | -0.46% (inactive) | 99.2% (inactive) | -0.63 (inactive) | 8% (inactive) | 0% (inactive)
3 | CCn1nc(C(=O)O)c(=O)c2cc3c(cc21)OCO3 | 103% (inactive) | 104% (inactive) | 104% (inactive) | 90.7% (inactive) | 98.3% (inactive) | 55.1% | 726% (inactive) | 14.1% (inactive) | 92.7% (inactive) | 2% (inactive) | -7.41% (inactive) | -8.41% (inactive) | 61.9% (active) | 98.4% (inactive) | -0.1 (inactive) | -8% (inactive) | 13.9% (inactive)
4 | CC(C)COCC1CC2(CC(C)(c3csc(N)n3)OC2=O)C(=O)O1 (stereo not given) | 105% (inactive) | 97.2% (inactive) | 102% (inactive) | 84.8% (inactive) | 102% (inactive) | 60.8% | 78.1% (inactive) | -9.79% (inactive) | 93% (inactive) | 5% (inactive) | -1.1% (inactive) | 0.87% (inactive) | -4.21% (inactive) | 94% (inactive) | 0.14 (inactive) | -16% (inactive) | -4.64% (inactive)
5 | CCOC(=O)C1=C(C)NC(C)=C(C(=O)OC)C1c1cccc(Cl)c1Cl (stereo not given) | 88.4% (inactive) | 125% (inactive) | 104% (inactive) | 79.2% (inactive) | 80.3% (inactive) | 65.9% | 193% (inactive) | 5.49% (inactive) | 121% (inactive) | 6% (inactive) | -8.07% (inactive) | -0.86% (inactive) | -0.17% (inactive) | 106% (inactive) | -0.28 (inactive) | 9% (inactive) | 0% (inactive)
6 | CN(C)CC/C=C1\c2ccccc2COc2ccccc21 | 96% (inactive) | 96.6% (inactive) | 90.5% (inactive) | 104% (inactive) | 109% (inactive) | 68.1% | 176% (inactive) | 20.2% (inactive) | 93.9% (inactive) | -3% (inactive) | 0.32% (inactive) | -7.94% (inactive) | 3.08% (inactive) | 79% (active) | -0.04 (inactive) | 6% (inactive) | -6.96% (inactive)
7 | CCCCCCCC(=O)OCC(O)CO (stereo not given) | 108% (inactive) | 103% (inactive) | 97.8% (inactive) | 92.7% (inactive) | 90.3% (inactive) | 60.6% | 45.8% (inactive) | 0.58% (inactive) | 110% (inactive) | 3% (inactive) | -8.74% (inactive) | -8.36% (inactive) | 4.53% (inactive) | 98.7% (inactive) | 0.02 (inactive) | 5% (inactive) | 2.2% (inactive)
8 | COc1cc(NC(=S)NN2CCN(C)CC2)cc(OC)c1OC | 105% (inactive) | 108% (inactive) | 116% (inactive) | 92% (inactive) | 106% (inactive) | 62.3% | 240% (inactive) | 7.85% (inactive) | 91.4% (inactive) | 3% (inactive) | -10.5% (inactive) | -10.5% (inactive) | 2.58% (inactive) | 105% (inactive) | -0.04 (inactive) | 13% (inactive) | 5.13% (inactive)
9 | COCCCN1C(=O)C(=O)/C(=C(/O)c2ccc3c(c2)CC(C)O3)C1c1cccnc1 (stereo not given) | 101% (inactive) | 102% (inactive) | 101% (inactive) | 114% (inactive) | 111% (inactive) | 59% | 137% (inactive) | 3.14% (inactive) | 97.1% (inactive) | -1% (inactive) | -22.5% (inactive) | 1.96% (inactive) | -1.78% (inactive) | 108% (inactive) | 0 (inactive) | 4% (inactive) | -9.91% (inactive)
10 | COc1ccc(CNCCC(c2ccc(F)cc2)c2ccc(OC(C)C)cc2)cc1OC (stereo not given) | 97.9% (inactive) | 105% (inactive) | 105% (inactive) | 119% (inactive) | 110% (inactive) | 66.1% | 227% (inactive) | 64.5% (active) | 91.3% (inactive) | -14% (inactive) | 24.3% (inactive) | 38.1% (inactive) | 0.54% (inactive) | 113% (inactive) | -0.04 (inactive) | -1% (inactive) | 2.89% (inactive)
